Compounds without any hit were thinned out: in the full panel of roughly 79,000, 15% have a hit. Cut-off read from the data, not from the text of the source: active = growth inhibition above about 70%; inactive = the rest. Where a SMILES comes first, the peptide text is derived from it. The star is where a group is joined. Boc = CC(C)(C)OC(=O)*; OBn = c1ccc(CO*)cc1; Bn = c1ccc(C*)cc1
Assays:
[1] = NCI Yeast Anticancer Drug Screen. Data for the rad50 strain (AID 155);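 note: 0% = growth of vehicle-only cultures of the same strain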; conditions: S. cerevisiae rad50 strain growth inhibition; at 50.0 µM; stronger effect = higher value
Outline: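 Yeast carrying a defined DNA repair defect were exposed to test compounds, and growth was compared with vehicle-treated controls to give percent inhibition.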

[2] = NCI Yeast Anticancer Drug Screen. Data for the mec2-1 strain (AID 157); conditions: S. cerevisiae mec2-1 strain, at 50.0 µM, stronger effect = higher value
Outline: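 Strain: mec2-1 (DNA repair/cell cycle alteration). Compound exposure, then growth measured; inhibition expressed relative to vehicle.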

[3] = NCI Yeast Anticancer Drug Screen. Data for the sgs1 mgt1 strain (AID 161);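 note: 0% = growth of cultures given vehicle only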; conditions: S. cerevisiae sgs1 mgt1 strain, at 50.0 µM, stronger effect = higher value
Outline: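 Read-out: growth inhibition vs vehicle controls. Cells: mutant yeast strain deficient in DNA damage repair.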

[4] = NCI Yeast Anticancer Drug Screen. Data for the cln2 rad14 strain (AID 165);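 note: 0% = growth equal to vehicle treated cultures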; conditions: S. cerevisiae cln2 rad14 strain, at 50.0 µM, stronger effect = higher value
Outline: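 Compounds are applied to the cln2 rad14 yeast strain, and growth is then compared with that of vehicle-treated cultures to give inhibition.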

[5] = NCI Yeast Anticancer Drug Screen. Data for the bub3 strain (AID 167); conditions: S. cerevisiae bub3 mutant strain, at 50.0 µM, stronger effect = higher value
Outline: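 Compounds were applied to a genetically altered yeast strain carrying a cell-cycle control defect. Growth inhibition was scored against vehicle-treated controls.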

[6] = NCI Yeast Anticancer Drug Screen. Data for the mlh1 rad18 strain (AID 175); conditions: S. cerevisiae mlh1 rad18 strain growth inhibition; at 50.0 µM; stronger effect = higher value
Outline: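 Read-out is yeast growth inhibition, calculated against vehicle-only controls. The compound was applied to a strain engineered with DNA damage repair alterations.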

Measured: growth inhibition

COc1cccc(-c2cc(=O)c3cc(Cl)cnc3[nH]2)c1
inactive: [1] 5.35% | [2] 2.7% | [3] 4.2% | [4] 31.1% | [5] 11.8% | [6] 5.1%

CC(C)CC(NC(=O)C(CCC(=O)OCc1ccccc1)NC(=O)OC(C)(C)C)C(=O)NC(COCc1ccccc1)C(=O)NC(Cc1ccccc1)C(=O)O (stereo not given) (Boc-E(OBn)LS(Bn)F-OH; configuration not given here)
inactive: [1] -6.65% | [2] -4.8% | [3] -8.05% | [4] 6% | [5] 13.3% | [6] -10.8%

CSc1cc(=O)[nH]c(=O)[nH]1
inactive: [1] 16.9% | [2] 3.1% | [3] 4.2% | [4] 22.4% | [5] 3.8% | [6] 10.8%

O=S(=O)(C/C=C/COc1ccccc1)c1ccc2ccccc2c1
inactive: [1] 3.05% | [2] 2.65% | [3] 23.8% | [4] 3.6% | [5] -5.85% | [6] -12.9%

COC(=N)c1ncn(Cc2ccccc2)c1N
inactive: [1] -21.6% | [2] -28.6% | [3] -11.9% | [4] -24.4% | [5] -7.35% | [6] -37.3%

CCC(C)C(N)C(=O)NC(Cc1ccc(O)cc1)C(=O)O (stereo not drawn) (H-Ile-Tyr-OH; configuration not given here)
inactive: [1] 16.4% | [2] -2.35% | [3] -0.8% | [4] 15.8% | [5] -10.2% | [6] 21.2%

O=C(NCCN1CCCCC1)c1cccc(I)c1
inactive: [1] 2.45% | [2] -4.85% | [3] 15.5% | [4] 28.3% | [5] 8.15% | [6] 16%

CC1(C)C2CC3C(=CCCC3C(=O)O)C1C2 (stereo not given)
inactive: [1] 11.4% | [2] 15.3% | [3] -8.55% | [4] 9.8% | [5] 11.1% | [6] 12.8%

CCOC(=O)CC(=O)c1cc(OC)c(OC)c(OC)c1
inactive: [1] 7.05% | [2] 16.8% | [3] 8.4% | [4] -75% | [5] 39.9% | [6] 20.4%

N=S(=O)(c1ccccc1)c1ccccc1[N+](=O)[O-] (stereo not given)
inactive: [1] 41.4% | [2] 17.9% | [3] 56% | [4] 49.5% | [5] 19.5% | [6] 57.2%

COc1ccc(/C=C2\SC(c3ccc(OC)cc3)N(NC(=O)Cc3ccccc3)C2=O)cc1 (stereo not given)
inactive: [1] -14.2% | [2] -34.8% | [3] -6.9% | [4] -63.2% | [5] 1.1% | [6] 1.15%

CCOC(=O)C1CC2(CCC(=O)O2)C(=O)O1 (stereo not given)
inactive: [1] -5.15% | [2] -5.95% | [3] -20.6% | [4] 3.05% | [5] -5.75% | [6] -6.85%

Cc1cc2nc3c(C(O)C(O)C(O)CO)nn(-c4ccccc4)c3nc2cc1C (stereo not given)
inactive: [1] -2.55% | [2] 5.05% | [3] -9.25% | [4] -15.6% | [5] -5.05% | [6] 16.1%

COc1ccc(C(O)CNC(=O)c2ccccc2)cc1 (stereo not given)
inactive: [1] 11.7% | [2] -4.4% | [3] 12.5% | [4] -7.2% | [5] -2.15% | [6] -60%

Cc1cc(Nc2ccc(O)cc2)nc(Nc2ccc(O)cc2)n1
inactive: [1] -8.25% | [2] -18.4% | [3] -35.3% | [4] -34% | [5] 10.9% | [6] -2.3%

Cc1occc1C(=S)Nc1ccc(Cl)c(/C=N/OC2CCCC2)c1
inactive: [1] 13.2% | [2] 26.1% | [3] 25.1% | [4] 30.7% | [5] 19.3% | [6] 18.8%

CCOC(=O)c1ccc(NC(=O)c2cccc(Cl)c2)cc1
inactive: [1] 0.1% | [2] -6.85% | [3] -4.25% | [4] -5.45% | [5] 9.5% | [6] 1.25%

COc1cc(C(=O)C(O)c2cc(OC)c(OC)c(OC)c2)cc(OC)c1OC (stereo not given)
inactive: [1] 18% | [2] 11.2% | [3] 11.1% | [4] -13% | [5] 2.95% | [6] 28.3%

c1cc(OCC2CO2)ccc1OCC1CO1 (stereo not given)
inactive: [1] 41% | [2] 19.9% | [3] 33.1% | [4] -24.9% | [5] 8.8% | [6] 49.4%

FC(F)(F)C1(C(F)(F)F)C2CCC3(CC(F)(F)C(F)(F)S3)C1C2 (stereo not given)
inactive: [1] -1.05% | [2] -27.9% | [3] -4.25% | [4] 22.9% | [5] 7.65% | [6] 30.6%

OCCCNc1nc2cc(Br)ccc2c2ccc(Br)cc12
inactive: [1] 47.6% | [2] 4.75% | [3] 23.9% | [4] -3.65% | [5] 0.1% | [6] 19.1%

CCOC(=O)C(C#N)C1(C(C#N)C(=O)OCC)C(=O)Nc2ccccc21 (stereo not given)
inactive: [1] 1.8% | [2] 14.6% | [3] 19.8% | [4] 21.8% | [5] 24.7% | [6] 32.3%

CC(=O)Cc1ccc(Cl)cc1[N+](=O)[O-]
inactive: [1] -14.8% | [2] 5.95% | [3] -8.5% | [4] -24.3% | [5] -9.7% | [6] 1.9%

CCN(CC)C(=S)N1C(=O)C2C3CCC(O3)C2C1=O (stereo not given)
inactive: [1] 19.1% | [2] 11.9% | [3] 13.2% | [4] 6.75% | [5] 28.2% | [6] -11.2%

CCOc1ccc(/C=C2\N=C(c3cccc(Cl)c3)OC2=O)cc1
inactive: [1] 12.2% | [2] 15.3% | [3] 22.1% | [4] 19.6% | [5] 17.2% | [6] 13.7%

NC(N)=NS(=O)(=O)c1ccc(Nc2c3ccccc3nc3c(C(=O)NNCCO)cccc23)cc1
inactive: [1] -10.1% | [2] -2.85% | [3] 25.6% | [4] -7.7% | [5] 15.9% | [6] -1.65%

Cc1ccc2c(ccc3nnc(C)n32)c1
inactive: [1] 9.15% | [2] 4.05% | [3] 4.65% | [4] -2.95% | [5] 2.75% | [6] 10.8%

CNC(=O)OCc1c(COC(=O)NC)c2n(c1C)CCS2(=O)=O
inactive: [1] -1.25% | [2] -18.3% | [3] -8.15% | [4] -9.95% | [5] 0.35% | [6] 15.2%

CCCN1C(=O)c2cc(=O)[nH]c(O)c2C1C (stereo not given)
inactive: [1] -14.2% | [2] -10.9% | [3] -8.75% | [4] 9% | [5] -13.3% | [6] 0.4%

CCn1cc(C(=O)C(=O)N(C)C)c2ccccc21
inactive: [1] 13.2% | [2] -7.75% | [3] -2.5% | [4] -3.35% | [5] 17.2% | [6] 1.95%

C=C1C(=O)OC2CCCC(O)C12 (stereo not given)
inactive: [1] 2.35% | [2] 2.45% | [3] -6.55% | [4] -39% | [5] -12.2% | [6] 1.9%

O=C1c2ccccc2C(=O)N1C[P+](c1ccccc1)(c1ccccc1)c1ccccc1
inactive: [1] 41.9% | [2] 28.8% | [3] 32.4% | [4] 16.2% | [5] 2.25% | [6] 12.4%

Cc1cc(C)c2c(-c3ccccc3)cc(=O)[nH]c2c1
inactive: [1] -33% | [2] -16.1% | [3] -29.4% | [4] -3.55% | [5] -33.7% | [6] -51.1%

C=C(C)C(=O)O[C@H]1C/C(CO)=C/CCC(=C)C(OC(C)=O)[C@H]2OC(=O)C(=C)[C@H]12 (stereo not given in full)
inactive: [1] 10.4% | [2] 36.8% | [3] -0.9% | [4] 6.85% | [5] -21.9% | [6] -20.2%

C=C(COC(C)=O)CC(/C=C(\C)CCC=C(C)C)OC(C)=O (stereo not given)
inactive: [1] -6.25% | [2] -1.15% | [3] 8.9% | [4] -11.5% | [5] -5.25% | [6] 11%

CCCc1ncc(C[n+]2ccccc2C)c(N)n1
inactive: [1] 11.8% | [2] -15.1% | [3] 23.2% | [4] 25.4% | [5] 10.7% | [6] 8.25%

C(=C1\COC(c2ccccc2)=N1)/c1ccc2c(c1)OCO2
inactive: [1] -13.2% | [2] 14.8% | [3] 13.8% | [4] -19.6% | [5] -5% | [6] 26.9%

CCN(CC)CCCCCCCNc1nccc2ccccc12
inactive: [1] 31.1% | [2] -2.4% | [3] -8.4% | [4] -23.3% | [5] 12.8% | [6] 35.4%

CC(C)CCC[C@@H](C)[C@H]1CC[C@H]2C3=CC=C4C[C@H](OC(=O)c5ccccc5)CC[C@]4(C)[C@H]3CC[C@]12C
inactive: [1] 0.4% | [2] 5.5% | [3] 11% | [4] 3.7% | [5] -1.25% | [6] -10.2%

Cn1cnc([N+](=O)[O-])c1Sc1ccccc1N
inactive: [1] -7.3% | [2] -4.15% | [3] 0.45% | [4] 18.6% | [5] -15.7% | [6] -2.5%

From PubChem BioAssay (NCI)
